Screening data: PubChem, National Center for Advancing Translational Sciences (NCATS)
S2 tox – viability counter-screen for ATXN expression inhibitors. S2 cells (HEK-293 line with an ATXN2-luciferase reporter) viability, CellTiter-Fluor protease fluorescence, 24 h. Potency, µM (doses to about 56.7 µM), actives largely listed as cytotoxic. actives 0.49% (n = 400,000). AID 651635; note: potency is the fitted concentration of half-maximal effect; nearly all actives have a fitted effect of over 40% in size
ATXN2 expr inh – reduces ATXN2 reporter expression in HEK-293 cells | HEK-293 ATXN2-luciferase reporter, luminescence, 24 h | Potency, µM (titrated, usually from 57 µM), without a hit: at the highest dose activity change, negative = inhibition, actives largely listed as inhibitors | actives 0.72% (n = 360,000) | AID 1745845; note: potency is the fitted concentration of half-maximal effect; % is set by controls: 0 for no effect and ±100 for the full control effect; nearly all actives have a fitted effect of over 55% in size
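qHTS (up to 57 uM final) was run with 24 h compound exposure of reporter cells at 37 °C. Each well was multiplexed: SteadyGlo luminescence measured ATXN2-luciferase expression after a fluorogenic Gly-Phe-AFC viability readout (25 uM final).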
D3 ag – activates the human D3 dopamine receptor; P35462; D3R DiscoveRx beta-arrestin cells, luminescence, 90 min; max activation, %; actives 0.58% (n = 410,000); AID 652048; in the data active = max activation above about 30%; note: 0% is about no effect
Target sequence (P35462 whole entry, looked up): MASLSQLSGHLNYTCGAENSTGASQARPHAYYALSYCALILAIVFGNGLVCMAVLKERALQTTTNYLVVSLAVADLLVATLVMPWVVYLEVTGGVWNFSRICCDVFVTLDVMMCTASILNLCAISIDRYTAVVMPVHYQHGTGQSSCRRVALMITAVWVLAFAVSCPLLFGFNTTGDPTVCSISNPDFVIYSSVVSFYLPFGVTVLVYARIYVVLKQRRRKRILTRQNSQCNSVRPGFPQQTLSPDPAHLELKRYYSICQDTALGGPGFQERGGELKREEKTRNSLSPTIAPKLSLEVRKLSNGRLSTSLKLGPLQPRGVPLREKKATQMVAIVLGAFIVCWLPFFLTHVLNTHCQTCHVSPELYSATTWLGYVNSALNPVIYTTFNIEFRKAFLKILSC
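Agonist mode: compounds and dopamine controls were applied to plated cells for 90 min at 37 degrees C after an overnight attachment at 1500 cells/well. Luminescent read-out followed 30 - 60 minutes at room temperature with DiscoveRx detection reagent.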
HepG2 viability – HepG2 cytotoxicity, counter-screen for TGF-b inhibitors | HepG2 CAGA-GFP viability, ATP luminescence, 18 h | Potency, µM (series often up to 46.1 µM), without a hit: at the top dose activity change, negative = cytotoxicity, usual class: cytotoxic | actives 0.76% (n = 410,000) | AID 588856; note: potency is the fitted concentration of half-maximal effect
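CellTiter-Glo luminescence gave cytotoxicity after 18 hours at 37 degrees C. The cells were HepG2 CAGA-GFP in 1% FBS DMEM, stimulated with 500 pg/mL TGF-beta after compound addition. %Activity was normalised to no-cell wells (complete cell-killing) and DMSO (no toxicity), and curves were fitted and classified.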
TGFb SMAD3 inh – inhibitors of TGF-b signaling; Potency, µM (series often up to 46.1 µM), for inactives: at the top dose activity, negative = inhibition, hits mostly inhibitors; actives 1.2% (n = 410,000); HepG2 CAGA-GFP TGF-b/SMAD3 reporter, GFP fluorescence, 18 h; TGF-beta stimulated, 500 pg/mL final; note: potency is the fitted concentration of half-maximal effect; % is set by controls: 0 for no effect and ±100 for the full control effect; nearly all actives have a fitted effect of over 65% in size
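Smad-responsive CAGA-GFP expression was quantified in HEPG2 cells exposed to compounds and 500 pg/mL final TGF-beta for 18 h at 37 degrees C; unstimulated wells defined full inhibition.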
D3 antag – antagonists of human D3 dopamine receptor; D3R cells, DiscoveRx beta-arrestin luminescence, antagonist mode; active compounds read low; AID 652054; actives 2.5% (n = 360,000); max response, negative = inhibition, %; in the data active = max response below about -50%; inconclusive = no clear call, values can overlap the other calls; note: % is set by controls: 0 for no effect and ±100 for the full control effect
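Cells plated overnight at 1500 cells/well, then exposed to library compounds with dopamine controls for 90 minutes at 37 degrees C. DiscoveRx reagent added for 30–60 minutes at room temperature; luminescence read, quantitative HTS format.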
The depositor's hits bear a star; i = inactive; ? = inconclusive; nt = no result given. Rows were chosen to be rich in hits. Some 4.7% of all compounds tested hit in one or more screens of this group. Unless noted, calls come from the whole dose curve; as a rule, active = well fitted curve in the direction sought with a large enough effect; inconclusive = small, poorly fitted or top-dose-only effect, or another doubt; inactive = no such curve, though single readings can be large; an effect the other way counts as inactive or inconclusive.

SMILES	S2 tox	ATXN2 expr inh	D3 ag	HepG2 viability	TGFb SMAD3 inh	D3 antag
CCOc1ccc(S(=O)(=O)NCCc2csc(-c3ccc(Cl)cc3)n2)cc1	?	?	6	-67%	11µM*	nt
CC(=O)N(/N=C/c1ccc([N+](=O)[O-])o1)c1nc2ccccc2c(=O)n1-c1ccccc1	?	nt	-22	-17%	?	-54*
C/C(Cn1nnc([N+](=O)[O-])n1)=N\NC(=O)c1ccc(O)cc1O	i	?	-1	-32%	?	6
CC(C)(C)n1ncc2c(=O)n(Cc3ccc(Cl)c(F)c3)cnc21	nt	nt	nt	5%	10%	nt
CCN(CC1CCCN(CCc2cccc(F)c2)C1)C(=O)c1cc2ccccc2o1 (stereo unspecified)	?	-30%	-28	-4%	-9%	?
CCOC(=O)C1=NN(C(=O)c2ccc(C)cc2)C(O)(c2ccc(Cl)cc2)C1 (stereo unspecified)	i	2%	-9	2%	7%	-57*
CCCN(CCC)c1ncnc2c1cnn2-c1ccc(OC)cc1	i	100%	34*	-34%	0%	33
CCOC(=O)C1(CCOc2ccccc2)CCN(Cc2ccc(OC)cc2)CC1	?	0%	-12	-32%	-24%	-72*
Fc1ccc(Oc2nc(-c3ccccc3)nnc2C(F)(F)F)cc1	i	4%	-1	7%	2%	-24
CCN(CC)c1cc(Cl)nc(N)n1	i	nt	0	-17%	?	3
CC(C)[C@@H]1CC[C@@H](C)C[C@H]1OC(=O)c1ccccc1O	nt	nt	10	nt	nt	nt
CCOC(=O)c1c(-c2ccc(C)o2)csc1NC(=S)NC(=O)N(C)C	nt	?	1	-33%	?	-55*
CCN(c1ccccc1)S(=O)(=O)c1cccc(C(=O)NCC(c2cccs2)N(C)C)c1 (stereo unspecified)	i	-16%	-14	2%	-3%	-56*
COC(=O)c1scc(-c2ccc(C)cc2)c1S(=O)(=O)Nc1cc(OC)c(OC)c(OC)c1	i	-5%	2	-24%	-30%	nt
CS(=O)(=O)c1ncc(Cl)c(C(=O)Nc2ccc3ccccc3c2)n1	20µM*	?	-30	5.6µM*	5µM*	-117*
COc1ccc(Nc2nc(N)c(C(=O)c3ccc(F)cc3)s2)cc1	?	nt	0	-5%	-22%	-10
COc1ccc(C(=S)N2CCN(C)CC2)cc1	i	4%	2	7%	-2%	-74*
O=C(CCOc1ccccc1)N(Cc1cccnc1)c1nc2c(Cl)cccc2s1	nt	nt	-33	13µM*	?	nt
CN1CCc2c(sc3c2C(=O)NC(c2ccc4c(c2)OCO4)N3)C1 (stereo unspecified)	i	8%	-17	-7%	0%	-126*
CCOC(=O)c1ccc(S(=O)(=O)N2CCN(c3nc(-c4ccccc4)nc4ccccc34)CC2)cc1	nt	nt	nt	3%	-8%	nt
CC1(C)Oc2ccc3ccc(=O)oc3c2[C@@H](O)[C@@H]1O	i	11%	87*	-3%	-1%	0
O=S(=O)(Nc1ccc(F)cc1Cl)c1ccc(-c2cnc(C3CC3)o2)cc1	i	nt	3	-54%	14µM*	-15
COc1ccc2cc3[n+](cc2c1O)CCc1cc2c(cc1-3)OCO2	?	-2%	-2	nt	nt	1
C#CCOCCOCCOCCNc1nc(N2CCN(C(=O)CCCCCCCCCCNC(=O)Cn3cc(C[C@@H](C)O)nn3)CC2)nc(N2CCN(C(=O)CCCCCCCCCCNC(=O)[C@H](CCCN=C(N)N)n3cc(C[C@@H](C)CC)nn3)CC2)n1	20µM*	?	4	-51%	14µM*	43
Cc1cccc(Cn2c(=O)n(CCCCC(=O)NCc3ccc4c(c3)OCO4)c(=O)c3ccccc32)c1	i	17%	1	-9%	1%	nt
SMILES	S2 tox	ATXN2 expr inh	D3 ag	HepG2 viability	TGFb SMAD3 inh	D3 antag
CC(C)(C)NC(=O)NC(=O)CN1CCN(S(=O)(=O)c2ccccc2)CC1	i	-17%	1	-1%	-2%	19
O=C(Cn1c(=O)c2cccn2c2cccnc21)NCCCN1CCN(c2ccc(F)cc2)CC1	i	-14%	-25	-20%	6%	-118*
COc1ccccc1NC1=C(NC(C)=O)C(=O)c2ccccc2C1=O	i	-26%	-12	-109%	14µM*	-23
Cc1ccc([C@@H]2CC=C(C(=O)O)[C@H](c3ccc(F)cc3)N2S(=O)(=O)c2ccc(C)cc2)cc1	i	-23%	-21	-15%	-9%	-83*
Cc1ccc(-c2c(C(=O)N3CCN(c4ccc(F)cc4)CC3)oc(=O)c3ccccc23)cc1	i	11%	3	-4%	11%	nt
CCOc1ccc(OCCCCN2CCCC2)cc1	i	-1%	-6	-5%	-6%	-6
Oc1cccc(C(Nc2ccccn2)c2ccc3cccnc3c2O)c1Cl (stereo unspecified)	?	8.9µM*	24	-49%	?	nt
Cc1cccc(Nc2nc3c(S(=O)(=O)c4ccc(Br)cc4)nnn3c3ccsc23)c1C	nt	nt	-3	-17%	?	nt
CNC(=O)c1sc(N2N=C3/C(=C\c4ccccc4)CCCC3C2c2ccccc2)nc1C (stereo unspecified)	nt	?	20	-17%	2%	22
CCOc1ccc(C(C)=O)cc1CSC(=N)N	i	5%	3	-5%	5%	13
Cc1ccccc1NS(=O)(=O)c1ccc(C(=O)NCC(c2ccccc2)N(C)C)cc1 (stereo unspecified)	i	-8%	-11	0%	1%	?
Fc1ccc(Sc2nc(-c3ccccc3)nnc2C(F)(F)F)cc1	?	?	-17	-91%	?	-88*
O=S(=O)(c1ccc(-c2csc(=Nc3ccc(F)cc3)n2CCCCCCO)cc1)N1CCCC1	?	32µM*	12	-12%	?	nt
O=C(C[N+]1(CCO)CCOCC1)c1ccc2ccccc2c1	nt	nt	nt	14%	23%	nt
COc1ccc(C(c2nnnn2C2CCCCC2)N2CCN(C/C=C/c3ccccc3)CC2)cc1 (stereo unspecified)	?	?	-17	7%	?	-84*
COCCn1c(=S)[nH]c2cc(C(=O)NCc3ccccc3)ccc2c1=O	i	nt	-6	2%	-8%	-66*
C=CCN(C/C(=N\O)c1sc(C(=O)OCC)nc1C)c1cccc(Br)c1	i	-26%	63*	-51%	?	4
Cc1cc2oc(C(=O)Nc3c(C(=O)Nc4ccccc4)oc4ccccc34)cc(=O)c2cc1C	i	10%	-6	-3%	3%	nt
CCCc1[nH]nc2c1C(c1ccc(OCCN3CCOCC3)c(OC)c1)C(C#N)=C(N)O2 (stereo unspecified)	i	16%	3	-32%	-4%	-64*
O=C(O)c1ccccc1Nc1ccccc1C(=O)O	i	-10%	-10	-5%	8%	-3
Cc1cccnc1C(NC(=O)C1CCN(Cc2ccccc2)CC1)c1ccc(F)cc1 (stereo unspecified)	i	-30%	-12	4%	4%	-55*
Cc1ccc(S(=O)(=O)Nc2nc(-c3ccccc3)cs2)cc1	i	-14%	-13	10%	-10%	-8
